Most compounds without a hit are left out; they make up all but 4.8% or so of the library.
SMARCA2 activ: increases SMARCA2 function in MMTV reporter cells; MG213 cells, MMTV-luciferase reporter, dexamethasone, overnight; activation, % at 9.1 µM; 370,000 tested, 1% active; in the data active = activation above about 7.8%;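 also: 0% = vehicle wells and 100% = reference activator wells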
DAX1 inh-1: inhibitors of human orphan nuclear receptor DAX1 (NR0B1). P51843. 340,000 tested, 0.99% active. inhibition, % at 6.75 µM. HEK293 Gal4-DAX1 luciferase reporter, luminescence;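 active = inhibition above the mean over all tested compounds plus 3 SD, cut at about 4.2% in these data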;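 also: 0% = DAX1-transfected cells with DMSO and 100% = empty-vector control cells with DMSO; inhibition shows as a rise in luminescence from relieved DAX1 repression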
Target sequence (P51843 207-470 limits assumed): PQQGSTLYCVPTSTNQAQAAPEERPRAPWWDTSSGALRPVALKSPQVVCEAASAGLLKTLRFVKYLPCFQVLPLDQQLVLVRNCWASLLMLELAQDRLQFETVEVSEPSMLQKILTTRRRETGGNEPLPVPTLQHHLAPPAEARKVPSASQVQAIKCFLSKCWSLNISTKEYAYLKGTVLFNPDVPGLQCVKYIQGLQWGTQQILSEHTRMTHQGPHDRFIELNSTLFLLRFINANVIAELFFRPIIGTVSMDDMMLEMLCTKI
hgDAF12 agonist: hgDAF-12 agonism, primary luciferase screen; 370,000 tested, 1.8% active; AID 687014; activation, % at 6.8 µM; HEK293 GAL4-hgDAF12 UAS-luciferase reporter, agonist luminescence; normalized to butyrate control;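 active = activation above a cutoff set at the mean of all screened compounds plus 3 SD, cut at about 10% in these data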;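 also: 0% = DMSO wells and 100% = sodium butyrate wells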
DAX1 inh-2: inhibitors of DAX1 repression of SF-1 activated StAR promoter. HEK293T StAR-luciferase reporter, SF-1/DAX-1 repression relief. inhibition, % at 6.8 µM. 370,000 tested, 1.1% active;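 active = inhibition above the mean over all tested compounds plus 3 SD, cut at about 3.6% in these data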;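 also: 0% = DAX-1 cells with DMSO and 100% = cells lacking DAX-1 with DMSO; higher inhibition means more luminescence from relief of DAX-1 repression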
ssDAF-12 act: activates DAF-12 receptor from parasite S. stercoralis; AID 652126; 370,000 tested, 1% active; HEK293 ssDAF-12/GRIP1 lit1-tk-luc reporter, luminescence; % of 3 µM dafachronic acid response; activation, % at 6.8 µM;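 active = activation above the mean over all tested compounds plus 3 SD, cut at about 0.9% in these data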;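 also: 0% = DMSO-only wells and 100% = 3 µM delta7-dafachronic acid wells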
hcDAF12 agonist: activators of H. contortus DAF-12 nuclear receptor; activation, % at 6.8 µM; AID 652067; 370,000 tested, 1.4% active; HEK293 hcDAF-12 lit1-tk-luc reporter, luminescence; 0% DMSO, 100% Δ7-dafachronic acid;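 active = activation above the mean of all tested compounds plus 3 SD, cut at about 5.5% in these data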;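 also: 100% = response to 3 µM Δ7-dafachronic acid high control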
SMARCA2 act conf: confirmation of SMARCA2 (BRM) function activators; AID 652260; MG213 cells, MMTV-luciferase with dexamethasone, luminescence, overnight; MG213 cells expressing E1A, Rb sequestered; DMSO wells 0%, reference activator 100%; 3,500 tested, 30% active; activation, % at 9.1 µM; shares compounds with SMARCA2 activ;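 active = activation above its plate's cutoff, the mean activation of tested wells plus 3 SD, cut at about 7.9% in these data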
GAL4-VP16 Luc: activates GAL4-VP16 luciferase, flagging SMARCA2 activator hits. shares compounds with SMARCA2 activ. HEK293 GAL4-VP16 pG5luc reporter, luciferase luminescence; scaled: DMSO wells 0%, SAHA wells 100%. activation, % at 9.1 µM. 3,500 tested, 41% active;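 active = activation above the solvent-only control well mean plus 3 SD, averaged across control plates, cut at about 5.2% in these data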
Active calls of the source: *; x = not tested or not shown.

SMILES	SMARCA2 activ	DAX1 inh-1	hgDAF12 agonist	DAX1 inh-2	ssDAF-12 act	hcDAF12 agonist	SMARCA2 act conf	GAL4-VP16 Luc
Cc1nc(CNS(=O)(=O)c2ccc(F)cc2)cs1	8.4*	1	-3	1	-1	-1	-6	0
CCCCCCN[C@H]1CCC2C3CC=C4C[C@@H](O)CC[C@]4(C)C3CC[C@@]21C (some centres undefined)	11*	-1	-1	0	-1	0	9.7*	1
COc1ccc(C(=O)NC2CCCCC2)cc1S(=O)(=O)N1CCOCC1	15*	-1	-1	0	-1	1	-2	-1
O=C(/C=C/c1ccc(Br)cc1)c1ccc(NC2=NCCCS2)cc1	25*	-2	6	-3	-2	-1	12*	2
COCCNC(=O)C(c1ccc(O)cc1)N(Cc1ccco1)C(=O)CCC(=O)Nc1ccccn1 (centres undefined)	-1	-1	2	0	-1	-2	x	x
Cc1ccc(CN(C)C(=O)c2cc(S(=O)(=O)N3CCOCC3)ccc2F)o1	-3	0	-1	0	-1	-1	x	x
COC(=O)c1ccc(NCc2cc(O)ccc2O)cc1O	8.5*	-2	-9	-4	-1	-2	6	3
O=C(NCCNc1ccccc1[N+](=O)[O-])c1cc(F)c(F)cc1Cl	14*	2	5	1	0	2	5	5.3*
COC(=O)Cc1csc(Nc2ccccc2)n1	8.4*	0	4	0	-2	2	6	4
CCOc1ccc(NC(=O)CCNS(=O)(=O)c2ccc3c(c2)oc(=O)n3C)cc1	8.0*	0	1	-2	-1	5.9*	-1	-1
CCOC(=O)Cn1cc(CN2CCS(=O)(=O)N(Cc3ccc(F)cc3)C(C(=O)OC)C2)nn1 (centres undefined)	8.5*	x	1	0	-1	-2	0	0
O=C(Nc1ccc(NC(=O)C2CC2)nc1)c1ccccc1F	8.6*	0	4	0	-1	3	8	5.3*
COc1cc(C(O)c2nc(-c3ccccc3OC)cs2)ccc1F (centres undefined)	-4	x	2	0	-1	-2	x	x
CC1CN(Cc2ccccc2)c2nc3c(c(=O)[nH]c(=O)n3C)n2C1 (centres undefined)	-2	2	0	0	-3	-2	x	x
Cn1c(N)c(C(=O)COC(=O)c2ccc(Cl)c(S(=O)(=O)N3CCCCC3)c2)c(=O)n(C)c1=O	12*	0	-3	1	-2	1	-1	-2
CCCOc1ccc(-c2cnc(N)s2)cc1	13*	0	8	3	-1	0	7	10*
CCOCc1nnc(NC(=O)c2cccc(OC)c2)s1	-2	2	4	2	0	2	x	x
Cc1cccc(C)c1OCC(=O)NNC(=O)CCNC(=O)c1ccco1	2	0	1	2	-1	2	x	x
O=C(NCCc1ccc(F)cc1)c1ccc2c(c1)ncn2C1CCCCC1	0	x	1	0	-1	2	x	x
O=C(COc1ccc(Cl)cc1)NCc1nnc(SCC(=O)Nc2ccccc2)o1	-5	0	1	0	-1	0	x	x
C/C(N)=C(/C#N)C(=O)CSc1ccccc1F	9.0*	1	8	1	0	2	10*	8.8*
CCONc1ncnc2nonc12	-1	0	-2	0	-2	1	x	x
CCSc1nnc(CCNC(=O)OC(C)(C)C)o1	9.5*	-1	-1	-1	-1	-1	-2	0
Cc1ccc(-c2csc(-c3c[nH]c4ccccc34)n2)c(C)c1	2	2	9	1	0	1	x	x
Cc1cc(C)cc(OCC(=O)N2N=C(C(F)(F)F)CC2(O)C(C)(C)C)c1 (centres undefined)	0	0	-1	-1	-1	-1	x	x

Screening results from PubChem.
